From ChEMBL document CHEMBL1201862, “PubChem BioAssay data set” (2004)
Hit rate of the full screen: of about 400,000 compounds, about 1,900 (0.47%) were called active. Inconclusive results (about 14%) are left out. This is one part of a sample in which actives are shown more often than they occur. No rule for the calls is given here.

The compounds below were run against Ataxin-2 (Homo sapiens) (UniProt Q99700) (assay: qHTS for Inhibitors of ATXN expression.).
Format: functional

Ataxin-2 (Homo sapiens), sequence (Q99700 whole entry): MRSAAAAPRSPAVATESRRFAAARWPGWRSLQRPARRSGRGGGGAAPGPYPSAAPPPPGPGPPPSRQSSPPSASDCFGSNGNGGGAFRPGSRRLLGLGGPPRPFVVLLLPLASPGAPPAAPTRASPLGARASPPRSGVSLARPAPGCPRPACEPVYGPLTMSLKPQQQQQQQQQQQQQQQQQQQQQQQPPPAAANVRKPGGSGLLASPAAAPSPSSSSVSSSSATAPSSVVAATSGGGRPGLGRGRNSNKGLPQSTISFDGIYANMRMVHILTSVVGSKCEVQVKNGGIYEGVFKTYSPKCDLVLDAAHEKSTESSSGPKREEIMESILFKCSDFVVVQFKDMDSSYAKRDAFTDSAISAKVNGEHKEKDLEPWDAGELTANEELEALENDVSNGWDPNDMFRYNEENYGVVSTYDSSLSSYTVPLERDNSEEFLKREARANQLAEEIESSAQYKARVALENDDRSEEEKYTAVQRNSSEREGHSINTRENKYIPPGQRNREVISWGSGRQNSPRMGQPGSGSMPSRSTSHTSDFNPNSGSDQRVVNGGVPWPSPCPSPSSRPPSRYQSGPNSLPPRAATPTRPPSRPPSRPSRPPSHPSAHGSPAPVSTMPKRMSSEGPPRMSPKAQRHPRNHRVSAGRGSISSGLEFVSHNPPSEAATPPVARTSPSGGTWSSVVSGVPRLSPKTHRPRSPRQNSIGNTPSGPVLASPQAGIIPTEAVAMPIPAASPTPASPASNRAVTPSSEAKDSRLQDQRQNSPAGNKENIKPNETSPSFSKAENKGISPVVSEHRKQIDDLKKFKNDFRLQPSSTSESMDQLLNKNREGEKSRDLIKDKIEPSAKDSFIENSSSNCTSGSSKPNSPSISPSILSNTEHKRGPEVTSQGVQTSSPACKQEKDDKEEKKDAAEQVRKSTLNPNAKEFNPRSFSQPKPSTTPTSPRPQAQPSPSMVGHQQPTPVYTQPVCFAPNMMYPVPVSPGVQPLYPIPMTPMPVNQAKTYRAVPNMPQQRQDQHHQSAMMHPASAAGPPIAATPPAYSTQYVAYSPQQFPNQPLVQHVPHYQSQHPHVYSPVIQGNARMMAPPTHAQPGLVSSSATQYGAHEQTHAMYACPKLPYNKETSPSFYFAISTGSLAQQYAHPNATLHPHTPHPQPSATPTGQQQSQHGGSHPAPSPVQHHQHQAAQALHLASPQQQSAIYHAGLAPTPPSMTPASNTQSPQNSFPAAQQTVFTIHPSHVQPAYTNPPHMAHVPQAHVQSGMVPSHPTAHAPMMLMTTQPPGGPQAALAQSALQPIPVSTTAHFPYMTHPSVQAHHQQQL

Row | SMILES | Potency
1 | COc1ccc(-c2c/c(=N\CCC(=O)O)c3cc(C)ccc3o2)cc1 | inactive
2 | CNCCC(Oc1ccc(C(F)(F)F)cc1)c1ccccc1 (configuration not stated) | 31.6 µM (active)
3 | Cc1oc(-c2ccccc2Cl)nc1CN1C(=O)CN=C(c2ccccc2)c2cc(Cl)ccc21 | 44.7 µM (active)
4 | CN1CCN(c2ccc([N+](=O)[O-])c3no[n+]([O-])c23)CC1 | 7.08 µM (active)
5 | COc1ccc2c(c1)NP(=S)(Oc1ccccc1)N2 (configuration not stated) | inactive
6 | CCc1ccc2c(c1)Sc1ccccc1CC2N1CCN(C)CC1 (configuration not stated) | inactive
7 | Brc1cccc(CNCCc2ccc3c(c2)OCO3)c1 | inactive
8 | CC[C@@H]1CN2CCc3cc(OC)c(OC)cc3[C@H]2C[C@@H]1C[C@@H]1NCCc2cc(O)c(OC)cc21 | 0.0631 µM (active)
9 | COc1ccc(-n2c(/C=C/c3ccc(O)c(O)c3)nc3ccccc3c2=O)cc1 | inactive
10 | Cc1ccc(CN2CCCC(C(=O)c3cccc(C(F)(F)F)c3)C2)o1 (configuration not stated) | inactive
11 | COc1ccc(-n2nnnc2C(c2ccccc2OC(F)(F)F)N2CCC3(CC2)C(=O)NCN3c2ccccc2)cc1 (configuration not stated) | 39.8 µM (active)
12 | Cc1cccc(C)c1-n1nnnc1C(c1cccs1)N1CCC(n2c(O)nc3ccccc32)CC1 (configuration not stated) | 20 µM (active)
13 | O=C(Nc1cccc(C(F)(F)F)c1)C1CCCN1S(=O)(=O)c1cccc2nsnc12 (configuration not stated) | 22.4 µM (active)
14 | COc1ccc(CC(N)c2csc(NC(=O)Nc3ccccc3Oc3ccccc3)n2)cc1 (configuration not stated) | 39.8 µM (active)
15 | O=C1NC(=O)C(=Cc2ccc(SC3CCCCC3)o2)C(=O)N1 | 22.4 µM (active)
16 | CCN(CCCl)c1cc(CN(C)C)cc(NC(=O)c2ccc(C(=O)Nc3cc(CN(C)C)cc(N(CC)CCCl)c3)cc2)c1 | 20 µM (active)
17 | CCOC(=O)c1c(C)n(Cc2ccccc2)c2ccc(OCC(O)CNC(C)(C)C)cc12 (configuration not stated) | 25.1 µM (active)
18 | CCCNC(=O)c1c(N)n(Cc2ccco2)c2nc3ccccc3nc12 | inactive
19 | CCOc1ccc(NS(=O)(=O)c2ccc(Cl)c(NN=C3C(=O)NC(=S)NC3=O)c2)cc1Br | 28.2 µM (active)
20 | CCOC(=O)c1c(NS(=O)(=O)c2ccccc2)n(CCCOC)c2nc3ccccc3nc12 | inactive
21 | COc1ccc(Br)cc1CNCCc1ccc2c(c1)OCO2 | inactive
22 | CCOC(=O)[C@]12Cc3c(cc(OC)c(OC)c3OC)[C@H]1N(C)C(=O)c1cc(OC)ccc12 | 11.2 µM (active)
23 | CCN1C(=O)/C(=C/NNC(=O)c2ccncc2)C(=O)NC1=S | inactive
24 | O=C(c1ccc(-c2ccccc2)c(F)c1)C1CCCN(CCO)C1 (configuration not stated) | inactive
25 | CCCCCc1nc2c(c(=O)c3ccccc3n2C)c(=O)n1C1CCCCCC1 | 31.6 µM (active)
26 | Cc1sc2ncnc(N3CCC(C(=O)Nc4ccc(C#N)c(Cl)c4)CC3)c2c1C | 39.8 µM (active)

Row | SMILES | Potency
27 | CCN(CC)c1ccc(N/C=C2\C(=O)NC(=O)N(Cc3ccco3)C2=O)cc1 | inactive
28 | COc1ccc2c3c([nH]c2c1)C(C)=NCC3 | inactive
29 | CC(C)(C)C(=O)c1cn(Cc2ccccc2)c2ccccc12 | inactive
30 | CCN(C(=O)COC(=O)c1cn(C)c2ccccc12)c1ccc(F)cc1 | inactive
31 | COc1ccc(-n2c(/C=C/c3ccc(O)cc3)nc3ccccc3c2=O)cc1 | inactive
32 | COc1cccc(-n2c(/C=C/c3ccc(O)c(O)c3)nc3ccccc3c2=O)c1 | inactive
33 | CCCCn1c(NS(=O)(=O)c2ccc(C)cc2)c(C(=O)OCC)c2nc3ccccc3nc21 | inactive
34 | CC(=O)O[C@H]1CCC2C3CCC4=CC(=O)CCC4=C3C=C[C@@]21C (some centres not stated) | inactive
35 | COc1cc(/C=C/c2nc3ccccc3c(=O)n2-c2ccccc2O)ccc1O | inactive
36 | CC1=CC2/C=C(\C)CCC(O)C(O)/C=C/C(=O)C23C(=O)NC(CC(C)C)C3C1C (configuration not stated) | 3.77 µM (active)
37 | C[C@@]12CC[C@H]3[C@@H](CC[C@]4(O)C[C@H](O)CC[C@@]34C=O)[C@]1(O)CC[C@@H]2C1=CC(=O)OC1 | 0.708 µM (active)
38 | C=CCn1c(=O)/c(=C\c2ccccn2)s/c1=C(/C#N)C(=O)NCC1CCCO1 (configuration not stated) | inactive
39 | O=C(CN1C(=O)CN=C(c2ccccc2)c2ccccc21)Nc1cccc(C(F)(F)F)c1 | 31.6 µM (active)
40 | N=C(N)N/N=C/c1cn(-c2ccccc2)nc1-c1cccs1 | 11.2 µM (active)
41 | CCn1cc(C(=O)NCCc2ccc(OC)c(OC)c2)c(=O)c2cc(S(=O)(=O)N(C)C3CCCCC3)ccc21 | 25.1 µM (active)
42 | CC[C@@]1(O)C(=O)OCc2c1cc1n(c2=O)Cc2cc3ccccc3nc2-1 | 0.01 µM (active)
43 | ClCCN(CCCl)c1ccc(C=Cc2ccncn2)cc1 | inactive
44 | COc1ccc(C(c2nnnn2Cc2ccccc2)N2CCC(n3c(O)nc4ccccc43)CC2)cc1 (configuration not stated) | 15.8 µM (active)
45 | CCCCCn1c(=O)c(C(=O)Nc2ccccc2Cl)c(O)c2ccccc21 | inactive
46 | COc1ccc(C2CC(c3cccs3)=NN2c2nc(C)c(C(C)=O)s2)cc1OC (configuration not stated) | inactive
47 | CCOC(=O)[C@]12Cc3ccccc3[C@H]1N(C)C(=O)c1cc(OC)ccc12 | 31.6 µM (active)
48 | C=C1C(=O)OC2CC3(C)OC3CCC(C)=CC(OC(C)=O)C12 (configuration not stated) | 33.6 µM (active)
49 | CN1CC[C@@]2(C)c3cc(O)ccc3N(C)C12 (some centres not stated) | 28.2 µM (active)
50 | CCCCNC(=O)c1c(N)n(CCCOC)c2nc3ccccc3nc12 | inactive
51 | O=[N+]([O-])c1ccc(N(CCO)CCO)c2c1no[n+]2[O-] | 17.8 µM (active)
52 | C=C1C(=O)O[C@@H]2C[C@@H](C)[C@@H]3C=CC(=O)[C@@]3(C)[C@@H](O)[C@H]12 | 20 µM (active)

Row | SMILES | Potency
53 | Cc1cccc(C)c1-n1nnnc1C(c1cccs1)N1CCC2(CC1)C(=O)NCN2c1ccccc1 (configuration not stated) | 31.6 µM (active)
54 | O=C(Nc1cccc2ncccc12)c1ccccc1Cl | inactive
55 | COc1cccc(CNCCc2cccc(F)c2)c1OC | inactive
56 | O=C(NC1CCCCC1)N1Cc2cc(-c3ccccc3)ccc2-n2nncc2C1 | 39.8 µM (active)
57 | CC(=O)OC(C)(C)/C=C/C(=O)C(C)(O)C1C(O)CC2(C)C3CC=C4C(CC(O)C(=O)C4(C)C)C3(C)C(=O)CC12C (configuration not stated) | 0.189 µM (active)
58 | COc1ccc(C(=O)C2CCCN(Cc3ccc(C)s3)C2)cc1OC (configuration not stated) | inactive
59 | CCCCn1c(NC(=O)c2ccc(Br)o2)c(C(=O)OCC)c2nc3ccccc3nc21 | inactive
60 | COc1ccc(Nc2cc(C)c3cc(NC(=O)c4ccccc4Cl)ccc3n2)cc1 | inactive
61 | C[C@H]1CC[C@@H]2[C@@H](C)[C@H]3[C@H](C[C@H]4[C@@H]5CC=C6C[C@@H](O[C@@H]7O[C@H](CO)[C@H](O)[C@H](O[C@@H]8O[C@H](CO)[C@@H](O)[C@H](O)[C@H]8O)[C@H]7O[C@@H]7O[C@@H](C)[C@H](O)[C@@H](O)[C@H]7O)CC[C@]6(C)[C@H]5CC[C@]34C)N2C1 | 22.4 µM (active)
62 | C=C(C=O)CC1CC(O)[C@]2(C)OC3CC4OC5C[C@]6(C)O[C@]7(C)CCC8OC9C[C@]%10(C)OC%11C(C)=CC(=O)OC%11CC%10OC9C[C@@H](C)C8OC7CC6O[C@]5(C)CC5OC5C4OC3CC2O1 (some centres not stated) | 1.26 µM (active)
63 | Cc1cccc(C)c1-n1nnnc1C(C1CC1)N1CCC2(CC1)C(=O)NCN2c1ccccc1 (configuration not stated) | 39.8 µM (active)
64 | Cc1cc(=O)oc2cc(OCC(=O)N3CCN(C(C)c4ccccc4)CC3)c(Cl)cc12 (configuration not stated) | inactive
65 | Cc1cc(/C=C2\C(=O)NC(=O)N(Cc3ccccc3Cl)C2=O)c(C)n1-c1ccc(C(=O)O)cc1 | inactive
66 | Clc1ccc(COC(Cn2ccnc2)c2ccc(Cl)cc2Cl)cc1 (configuration not stated) | 39.8 µM (active)
67 | CCOc1ccc2nc(NN=C3C(=O)NC(=S)NC3=O)sc2c1 | 15 µM (active)
68 | COC1CCC(OC2CC(C3(C)CCC4(CC(O)C(C)C(C(C)/C=C(\C)C(=O)C(C)CC(C)C(=O)O)O4)O3)OC3(OC(C4OC(O)(CO)C(C)CC4C)CC3C)C2C)OC1C (configuration not stated) | 0.562 µM (active)
69 | Cc1ccc([C@H]2C[C@H](O)[C@@H](n3cc(COC(=O)c4ccccc4)nn3)CN2CC2CCCCC2)cc1 | 31.6 µM (active)
70 | COc1ccc(N2C(=O)NC(=O)/C(=C\c3c[nH]c4ccccc34)C2=O)cc1 | inactive
71 | O=C(COc1ccccc1)N1CCN(CCN2C(=O)c3cccc4cccc(c34)C2=O)CC1 | inactive
72 | Cc1ccc(N/N=C/C=C/c2ccco2)cc1 | inactive
73 | Cc1ccc(C)c(S(=O)(=O)Nc2ccc3c(c2)CCCN3C(=O)c2cccs2)c1 | 39.8 µM (active)
74 | C[C@@]12CC[C@H](O)C[C@@H]1CC[C@H]1[C@@H]2C[C@@H](O)[C@]2(C)[C@@H](C3=CC(=O)OC3)CC[C@]12O | 3.16 µM (active)
75 | NS(=O)(=O)c1ccc(NC=C2C(=O)N(C3CCCCC3)C(=O)N(C3CCCCC3)C2=O)cc1 | 39.8 µM (active)
76 | CCn1nc(/C=C/c2ccccc2)nc2c(=O)n(C)c(=O)nc1-2 | 10.6 µM (active)
77 | Fc1ccc(C2=CCN(C(c3cccs3)c3nnnn3CCc3ccccc3)CC2)cc1 (configuration not stated) | 39.8 µM (active)
